Results on 9 molecules are retold here after PubChem BioAssay (Tox21).

SMILES strings stand for the structures. Several values for one entry are separate records, joined by “and”; a condition that tells them apart may be missing. Equal entries are not always repeated. The source holds several records for some structures; these can differ, active in one and inactive in another. Activity calls are given as the source filed them. Unless noted, the call rests on the fitted dose curve; in most records, active means well fitted curve in the direction sought with a large enough effect in the repeat runs; inconclusive means weak or mixed curves; inactive means no such curve, though single readings can be large; an effect the other way counts as inactive or inconclusive.

The nature of assay [1]: qHTS assay to identify small molecule antagonists of the thyroid receptor (TR) signaling pathway - cell viability counter screen (AID 743064). Further: nearly all actives have a fitted effect of over 50% in size. Further: potency means the concentration at half of the fitted maximal effect. The essentials: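 Viability of T3-stimulated (1 nM final) GH3.TRE-Luc cells is measured by CellTiter-Fluor fluorescence after 23.5 h compound exposure at 37 °C plus 30 min reagent incubation.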
The nature of assay [2]: qHTS assay to identify small molecule antagonists of the thyroid receptor (TR) signaling pathway (AID 743065). Further: nearly all actives have a fitted effect of over 55% in size. Further: potency means the concentration at half of the fitted maximal effect. The essentials: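 GH3.TRE-Luc rat pituitary cells carrying two TR response elements driving luciferase were plated for 4 h, given compound plus 1 nM T3 (final), and incubated 23.5 h at 37 C. ONE-Glo luminescence measured reporter inhibition; CellTiter-Fluor fluorescence tracked cytotoxicity.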
In general terms: qHTS replaces the single test concentration by a dilution series.

Assay [3] deals with thyroid hormone receptor (rat, GH3 cells). In words: qHTS assay to identify small molecule agonists of the thyroid receptor (TR) signaling pathway (AID 743066; calls by dose curve).
Assay [4] is described as follows: qHTS assay to identify small molecule antagonists of the estrogen receptor alpha (ER-alpha) signaling pathway - cell viability counter screen (AID 743074; calls by dose curve; further: nearly all actives have a fitted effect of over 45% in size; further: potency means the concentration at half of the fitted maximal effect).
The target of assay [5] is Estrogen receptor (Homo sapiens) (UniProt P03372). Nature of the assay: qHTS assay to identify small molecule agonists of the estrogen receptor alpha (ER-alpha) signaling pathway (AID 743075; calls by dose curve; further: potency means the concentration at half of the fitted maximal effect).
Chain of Estrogen receptor (Homo sapiens) (P03372 whole entry, looked up): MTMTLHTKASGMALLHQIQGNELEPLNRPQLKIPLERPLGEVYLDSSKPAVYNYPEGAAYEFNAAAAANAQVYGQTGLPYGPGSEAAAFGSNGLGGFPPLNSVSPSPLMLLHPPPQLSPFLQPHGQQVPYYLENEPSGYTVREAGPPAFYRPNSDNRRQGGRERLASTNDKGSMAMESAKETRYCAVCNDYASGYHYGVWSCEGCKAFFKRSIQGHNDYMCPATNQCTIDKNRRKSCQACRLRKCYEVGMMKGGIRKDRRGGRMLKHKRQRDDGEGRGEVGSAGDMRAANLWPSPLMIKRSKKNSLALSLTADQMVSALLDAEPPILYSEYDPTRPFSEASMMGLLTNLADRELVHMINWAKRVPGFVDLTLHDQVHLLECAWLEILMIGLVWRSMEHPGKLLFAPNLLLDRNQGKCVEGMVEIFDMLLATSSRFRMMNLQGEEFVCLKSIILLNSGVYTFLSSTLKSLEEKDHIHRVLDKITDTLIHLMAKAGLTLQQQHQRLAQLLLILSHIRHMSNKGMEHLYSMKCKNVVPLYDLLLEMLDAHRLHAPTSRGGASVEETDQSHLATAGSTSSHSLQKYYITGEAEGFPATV
The nature of assay [6]: qHTS assay to identify small molecule antagonists of the estrogen receptor alpha (ER-alpha) signaling pathway using the BG1 cell line (AID 743080; calls by dose curve;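 further: BG1 cells stimulated with 17beta-estradiol alongside compound; nearly all actives have a fitted effect of over 25% in size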; further: potency means the concentration at half of the fitted maximal effect). The conditions noted are these: BG1Luc4E2 ERE-luciferase antagonist mode, luminescence; activity change, negative = inhibition: at 70.3 µM (top of the series). The essentials:
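Luciferase inhibition measured with ONE-Glo after 30 min at RT in BG1Luc4E2 cells given test compounds and 17beta-estradiol for 21.5 h at 37 C; CellTiter-Fluor viability read in the same wells beforehand.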

Assay [7] deals with Aromatase (Homo sapiens) (UniProt P11511). In words: qHTS assay to identify aromatase inhibitors (AID 743083). Further: nearly all actives have a fitted effect of over 55% in size. Further: potency means the concentration at half of the fitted maximal effect.
Chain of Aromatase (Homo sapiens) (P11511 whole entry, looked up): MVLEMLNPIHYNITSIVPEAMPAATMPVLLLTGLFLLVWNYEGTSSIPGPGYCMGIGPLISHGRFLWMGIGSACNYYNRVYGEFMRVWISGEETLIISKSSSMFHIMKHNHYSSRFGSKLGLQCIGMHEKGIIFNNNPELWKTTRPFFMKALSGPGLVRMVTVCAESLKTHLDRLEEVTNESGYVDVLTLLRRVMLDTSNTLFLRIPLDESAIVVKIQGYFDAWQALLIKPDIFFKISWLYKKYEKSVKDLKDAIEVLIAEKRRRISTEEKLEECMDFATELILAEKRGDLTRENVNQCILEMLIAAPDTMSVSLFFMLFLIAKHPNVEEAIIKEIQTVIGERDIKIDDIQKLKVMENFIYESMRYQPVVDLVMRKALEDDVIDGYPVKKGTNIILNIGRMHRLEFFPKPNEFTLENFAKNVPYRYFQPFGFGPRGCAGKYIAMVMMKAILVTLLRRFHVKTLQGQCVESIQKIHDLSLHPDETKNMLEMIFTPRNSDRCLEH
Assay [8] can be described thus: qHTS assay to identify aromatase inhibitors - cell viability counter screen (AID 743084).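 Further: cells stimulated with testosterone during compound exposure; nearly all actives have a fitted effect of over 55% in size.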 Further: potency means the concentration at half of the fitted maximal effect.
The target of assay [9] is Aryl hydrocarbon receptor (Homo sapiens) (UniProt P35869). Nature of the assay: qHTS assay to identify small molecule that activate the aryl hydrocarbon receptor (AhR) signaling pathway (AID 743085). Further: nearly all actives have a fitted effect of over 15% in size. Further: potency means the concentration at half of the fitted maximal effect.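 On activation: HG2L7.5c1 human HepG2 liver cells with stably integrated DRE-driven firefly reporter.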 The essentials:
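A multiplexed format paired cell viability (CellTiter-Fluor fluorescence) with AhR-dependent luciferase output (ONE-Glo luminescence) in the same wells of HepG2 DRE-luc cells after 24 h compound exposure at 37C.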

Assay [10] in a line: qHTS assay to identify small molecule antagonists of the peroxisome proliferator-activated receptor gamma (PPARg) signaling pathway - cell viability counter screen (AID 743194). Further: nearly all actives have a fitted effect of over 55% in size. Further: potency means the concentration at half of the fitted maximal effect. In outline: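 PPARg-UAS-bla HEK293H cells were plated, rested 5 h at 37 C, then treated with compounds plus rosiglitazone (50 nM final) for 17 h at 37 C; viability was then read by CellTiter-Glo luminescence after 30 min at room temperature.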

Assay [11] can be described thus: qHTS assay for small molecule agonists of the antioxidant response element (ARE) signaling pathway - cell viability counter screen (AID 743203; calls by dose curve; further: nearly all actives have a fitted effect of over 55% in size; further: potency means the concentration at half of the fitted maximal effect). In outline: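 Luminescence read-out (CellTiter-Glo, 30 min at room temperature) measured cell viability in the same wells as the ARE beta-lactamase reporter. HepG2 ARE-bla cells were treated with compounds for 16 hrs at 37C/5% CO2.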

The nature of assay [12]: qHTS assay for small molecule activators of the heat shock response signaling pathway - cell viability counter screen (AID 743209). Further: nearly all actives have a fitted effect of over 50% in size. Further: potency means the concentration at half of the fitted maximal effect. In outline:
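HSE-bla HeLa; 1500 cells/well; overnight 37 C, 5% CO2; compound 5 h 37 C; LiveBLAzer B/G substrate 2.5 h RT; CellTiter-Glo 30 min RT; luminescence.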

Assay [13] can be described thus: qHTS assay to identify small molecule antagonists of the estrogen receptor alpha (ER-alpha) signaling pathway using the BG1 cell line - cell viability counter screen (AID 743081).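 Further: compound given together with 17beta-estradiol as the ER stimulus; nearly all actives have a fitted effect of over 45% in size.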 Further: potency means the concentration at half of the fitted maximal effect.
Assay [14] can be described thus: qHTS assay to identify small molecule that activate the aryl hydrocarbon receptor (AhR) signaling pathway - cell viability counter screen (AID 743086). Further: nearly all actives have a fitted effect of over 45% in size. Further: potency means the concentration at half of the fitted maximal effect. The essentials: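 HepG2-AhR-luc (HG2L7.5c1) cells, 4000/well, were preincubated 5 h at 37C, exposed to compound in qHTS format for 24 hr at 37C, then given CellTiter-Fluor for 30 min; viability was read as fluorescence in the reporter wells.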

Assay [15] addresses Peroxisome proliferator-activated receptor gamma (Homo sapiens) (UniProt P37231). In words: qHTS assay to identify small molecule agonists of the peroxisome proliferator-activated receptor gamma (PPARg) signaling pathway (AID 743094; active means well fitted activation curve with a large enough effect in the signal ratio in the repeat runs, not every such curve was filed as active; inconclusive means weak or mixed curves, or effect the other way; inactive means no such curve, though single readings can be large or run the other way; the % refers to the signal ratio). The essentials:
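HEK293H PPARg-bla cells, 5 h settle at 37C/5% CO2; compound (DMSO) 17 h, 37C; B/G FRET substrate 1 h RT; fluorescence intensity read-out. qHTS format.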

Assay [16] shares this target. In words: qHTS assay to identify small molecule antagonists of the peroxisome proliferator-activated receptor gamma (PPARg) signaling pathway (AID 743191; calls by dose curve; further: nearly all actives have a fitted effect of over 30% in size). In outline: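 GeneBLAzer PPARg UAS-bla HEK293H cells carrying a UAS-driven beta-lactamase reporter were plated at 3000 cells/well, preincubated 5 h at 37C, then given compound for 17 h at 37C; LiveBLAzer B/G FRET substrate was read after 1 h at room temperature.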

The nature of assay [17]: qHTS assay for small molecule activators of the heat shock response signaling pathway (AID 743210; active means well fitted activation curve with a large enough effect in the signal ratio in the repeat runs, with a control signal flat, not every such curve was filed as active; inconclusive means weak or mixed curves; the % refers to the signal ratio;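 further: HeLa cells with beta-lactamase reporter driven by heat shock elements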). The essentials:
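Activation of heat shock element-controlled beta-lactamase expression is measured in HeLa cells by LiveBLAzer FRET fluorescence, with compound exposure lasting 5 h at 37 C and substrate loading 2.5 h at room temperature.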

Assay [18] addresses Estrogen receptor (Homo sapiens) (UniProt P03372). In words: qHTS assay to identify small molecule antagonists of the estrogen receptor alpha (ER-alpha) signaling pathway (AID 743069; active means well fitted curve in the direction sought with a large enough effect in the signal ratio in the repeat runs, not every such curve was filed as active; inconclusive means weak or mixed curves, or effect the other way; inactive means no such curve, though single readings can be large or run the other way; the % refers to the signal ratio; further: potency means the concentration at half of the fitted maximal effect). In outline:
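Screening used a UAS-driven beta-lactamase reporter integrated into HEK293 cells expressing ER-alpha, stimulated with 17beta-estradiol alongside test compounds over 18 hr at 37C; signal came from LiveBLAzer B/G FRET fluorescence.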

The target is the same in assay [19]. In words: qHTS assay to identify small molecule agonists of the estrogen receptor alpha (ER-alpha) signaling pathway using the BG1 cell line (AID 743079). Further: nearly all actives have a fitted effect of over 20% in size. The conditions noted are these: BG1Luc4E2 cells, ERE-luciferase agonist, 22 h; activation: at 70.3 µM (top of the series).
Assay [20] is described as follows: qHTS assay for small molecule agonists of the antioxidant response element (ARE) signaling pathway (AID 743202; active means well fitted activation curve with a large enough effect in the signal ratio in the repeat runs, not every such curve was filed as active; inconclusive means weak or mixed curves, or effect the other way; inactive means no such curve, though single readings can be large or run the other way; the % refers to the signal ratio). The essentials:
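Steps: seed ARE-bla HepG2 cells (2,000/well); incubate 5 h at 37 C; add compounds by pin tool; incubate 16 h at 37 C; add FRET substrate; read fluorescence after 2 h at RT.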

Chain of Aryl hydrocarbon receptor (Homo sapiens) (P35869 whole entry, looked up): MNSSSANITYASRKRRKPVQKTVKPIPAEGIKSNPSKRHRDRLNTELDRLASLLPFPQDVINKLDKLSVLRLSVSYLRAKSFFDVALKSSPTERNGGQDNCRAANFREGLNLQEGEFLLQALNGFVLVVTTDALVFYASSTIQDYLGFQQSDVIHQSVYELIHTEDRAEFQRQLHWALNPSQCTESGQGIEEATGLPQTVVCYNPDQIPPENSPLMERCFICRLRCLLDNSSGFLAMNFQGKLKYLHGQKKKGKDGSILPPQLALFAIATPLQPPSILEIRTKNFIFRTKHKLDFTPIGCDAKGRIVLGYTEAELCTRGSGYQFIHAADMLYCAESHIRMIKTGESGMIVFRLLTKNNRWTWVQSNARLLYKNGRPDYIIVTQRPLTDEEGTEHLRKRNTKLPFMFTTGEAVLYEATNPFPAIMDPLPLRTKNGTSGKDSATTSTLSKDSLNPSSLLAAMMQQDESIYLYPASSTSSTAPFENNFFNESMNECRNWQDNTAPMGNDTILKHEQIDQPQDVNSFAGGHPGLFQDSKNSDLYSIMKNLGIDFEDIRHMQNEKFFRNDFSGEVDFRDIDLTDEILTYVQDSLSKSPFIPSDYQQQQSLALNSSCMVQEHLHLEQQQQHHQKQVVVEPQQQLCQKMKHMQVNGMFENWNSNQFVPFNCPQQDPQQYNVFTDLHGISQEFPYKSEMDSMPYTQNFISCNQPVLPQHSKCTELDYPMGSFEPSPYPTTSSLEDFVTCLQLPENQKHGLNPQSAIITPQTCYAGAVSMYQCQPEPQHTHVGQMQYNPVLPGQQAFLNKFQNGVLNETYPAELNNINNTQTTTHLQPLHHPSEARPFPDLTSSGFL
Chain of Peroxisome proliferator-activated receptor gamma (Homo sapiens) (P37231 whole entry, looked up): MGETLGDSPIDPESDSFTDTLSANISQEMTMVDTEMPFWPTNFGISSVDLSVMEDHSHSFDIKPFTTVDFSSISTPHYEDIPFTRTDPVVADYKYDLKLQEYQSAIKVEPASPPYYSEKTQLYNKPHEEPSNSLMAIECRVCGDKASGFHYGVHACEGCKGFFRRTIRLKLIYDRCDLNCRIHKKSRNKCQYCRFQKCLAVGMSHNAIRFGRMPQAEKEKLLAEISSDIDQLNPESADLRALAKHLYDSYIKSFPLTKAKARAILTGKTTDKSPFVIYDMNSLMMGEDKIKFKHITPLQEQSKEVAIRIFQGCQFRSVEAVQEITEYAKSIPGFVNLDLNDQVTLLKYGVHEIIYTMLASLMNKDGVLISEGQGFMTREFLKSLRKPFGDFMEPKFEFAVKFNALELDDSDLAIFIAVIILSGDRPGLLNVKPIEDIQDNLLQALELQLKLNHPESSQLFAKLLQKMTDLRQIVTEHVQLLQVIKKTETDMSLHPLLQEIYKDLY

Consider `CCCCCCCCCCCCN(CCO)CCO`, for which the Potency in assay [1] is 17.2 µM (active); in assay [2], 15.3 µM (active); in [4] it was 48.8 µM (active); in assay [6] it was 68.3 µM (active); in [7] it was 30.5 µM (active); in [8], 48.4 µM (active). Further, the Potency was 54.7 µM (active) in [10], 54.3 µM (active) in assay [11] and 54.7 µM (active) in [12]. The Potency entry in assay [3], in [5] and in [9] was “inactive” throughout.
For `O=C(O)CC(=O)O`, the Potency result in [1], in [2], in assay [3], in assay [4], in assay [13] and in [7] was “inactive” in each case. In addition, the Potency result in [8], in assay [9], in assay [14], in assay [15], in assay [16] and in [10] was “inactive” throughout. Further, the Potency entry in [11], in [12] and in assay [17] was “inactive” each time.
On to `CCc1cccc(C)c1`, for which the Potency result in assay [1], in assay [2], in assay [3], in assay [18], in assay [4] and in [5] was “inactive” throughout. Also, the Potency entry in [19], in [6], in [13], in [7], in [8] and in [9] was “inactive” throughout. Also, the Potency entry in assay [14], in assay [10], in [20], in [11], in assay [12] and in [17] was “inactive” throughout.
Turning to `CCN(CC)CCNc1ccc(CO)c2sc3ccccc3c(=O)c12`, the Potency was 4.73 µM (active) in assay [1]; 1.06 µM (active) in assay [2]; 30.1 µM [inconclusive] (active) in [18]; 13.3 µM (active) in [13]; 0.531 µM (active) in [9]; 6.68 µM (active) in [14]. Moreover, in [11], the Potency was 6.68 µM (active). Also, the Potency entry in assay [4], in [5], in assay [7], in assay [8], in assay [12] and in assay [17] was “inactive” throughout.
For `O=C1NC2CCCCN2C12CCN(CCCN1c3ccccc3CCc3ccc(Cl)cc31)CC2` (configuration not stated), the Potency in [1] was 6.68 µM (active); in assay [2], 8.41 µM (active); in [7], 23.7 µM (active); in assay [9], 13.3 µM (active); in assay [14], 23.7 µM (active); in assay [10], 26.6 µM (active). In addition, the Potency in assay [11] and in assay [12] was 29.8 µM (active) each time. Moreover, the Potency result in [4] and in assay [5] was “inactive” in each case.
For `C=C[C@](C)(O)CC[C@@H]1[C@@]2(C)CCCC(C)(C)[C@@H]2CC[C@@]1(C)O`, the Potency in assay [1] is 43.3 µM (active); in assay [2], 43.3 µM (active); in assay [4], 54.9 µM (active); in assay [7], 54.5 µM (active); in assay [8], 61.1 µM (active); in [10], 49 µM (active). The values for the Potency in assay [11] and in assay [12] were 77 µM (active) and 43.6 µM (active), respectively. The Potency entry in assay [5], in assay [13], in [9] and in assay [14] was “inactive” each time.
Take `NC1(c2ccc(-c3nc4ccn5c(=O)[nH]nc5c4cc3-c3ccccc3)cc2)CCC1`: the Potency in [1] was 13.3 µM (active); in assay [2] it was 13.3 µM (active); in [5] it was 21.3 µM [activator] (active); in assay [10] it was 4.22 µM (active). Further, the Potency result in assay [19], in [13], in [7], in assay [12] and in [17] was “inactive” each time.
On to `C=C(c1ccc(C(=O)O)cc1)c1cc2c(cc1C)C(C)(C)CCC2(C)C`, for which the Potency in [1] was 11.9 µM (active) and 13.7 µM (active); in [2], 9.44 µM (active) and 9.69 µM (active); in assay [18] it was 17.4 µM [fluorescent] (active); in assay [6] it was 3.76 µM (active); in assay [7], “inactive and 61.1 µM (active)”; in assay [10], 19.5 µM (active). Further, the Potency in assay [11] is 13.7 µM (active); in assay [12], 11 µM (active) and 21.1 µM (active). The Potency entry in [19], in assay [13], in assay [8], in assay [9] and in [14] was “inactive” each time.
With `CCC(C)c1cc([N+](=O)[O-])cc([N+](=O)[O-])c1OC(=O)OC(C)C` (configuration not stated), the Potency was 48.6 µM (active) in assay [1]; 21.7 µM (active) in assay [2]; 61.1 µM (active) in [7]; 54.5 µM (active) in assay [8]; 43.3 µM (active) in [14]; 49 µM (active) in assay [10]. For the same molecule, the figures for the Potency in [11] and in assay [12] were 24.3 µM (active) and 21.9 µM (active), respectively. The Potency entry in assay [3] and in [9] was “inactive” throughout.
